Reference: PubChem BioAssay AID504853 (Southern Research Specialized Biocontainment Screening …, 2011)
Results with a measured potency or affinity are listed apart. The source made the active and inactive calls. No rule for the calls is given here.

Test: HepG2 cell cytotoxicity, dose response, cytotoxicity control, set 3 (AID 504853)
Settings: series mostly up to 50 µM

SMILES | outcome
CCC(Sc1nc2ccccc2c(=O)[nH]1)C(=O)Nc1cccc(OC)c1 (stereo not given) | inactive
COc1cccc(NC(=O)CSc2nc3c(c(=O)[nH]2)CCC3)c1 | inactive
Cn1c(SCC(=O)NC2CCCCC2)nc2ccccc2c1=O | inactive
O=c1[nH]c(=S)[nH]c2ccccc12 | inactive
Cc1nc(SCC(N)=O)[nH]c(=O)c1C | inactive
CC[N+](C)(CC)CCCCOc1ccc2c(c1)C(=O)c1cc(OCCCC[N+](C)(CC)CC)ccc1-2 | inactive
COC(=O)C(Nc1nc(SCC(=O)NC2CCCCC2)nc2ccccc12)c1ccccc1 (stereo not given) | inactive
O=C(CSc1nc2ccccc2c(=O)[nH]1)NC1CCCCC1 | inactive
O=C(CSc1nc2c(c(=O)[nH]1)CCCC2)NC1CCCCC1 | inactive
O=C(CSc1ncccn1)NC1CCCCC1 | inactive
CC1CCN(C(=O)C2CCN(c3nnc(-n4cccc4)s3)CC2)CC1 | inactive
O=C(CSc1nccc(=O)[nH]1)NC1CCCCC1 | inactive
CCC(Sc1nc2c(c(=O)[nH]1)CCC2)C(=O)Nc1cccc(OC)c1 (stereo not given) | inactive
O=c1[nH]c(SCc2ccccc2Cl)nc2c1CCCC2 | inactive
COc1ccc(NC(=O)CSc2nc3ccccc3c(=O)[nH]2)cc1 | inactive
CN(C)C(=O)CSc1nc2ccccc2c(=O)[nH]1 | inactive
CCSc1nc(C)c(C)c(=O)[nH]1 | inactive
CN1CCC(NC(=O)CSc2nc3ccccc3c(=O)[nH]2)CC1 | inactive
O=C(CSc1nc2ccccc2c(=O)[nH]1)NCc1ccc(Cl)cc1 | inactive
Cc1cc(=O)[nH]c(=S)[nH]1 | inactive
CC(C)CCNC(=O)CSc1nc2ccccc2c(=O)[nH]1 | inactive
Cc1ccc(NC(=O)COC(=O)CCc2c[nH]c3ccccc23)cc1[N+](=O)[O-] | inactive
Cc1nc(SCC(=O)N(C)c2ccccc2)[nH]c(=O)c1C | inactive
Cc1ccc(NC(=O)CSc2nc3ccccc3c(=O)[nH]2)cc1Cl | inactive
Cc1c[nH]c(=S)[nH]c1=O | inactive
